# Inconclusive results are not listed. Unmarked numbers belong to inactive results. Calls of active or inactive are those of the source. Calls follow the shape of the dose curve; as a rule, active = well fitted curve in either direction with a large enough effect; inconclusive = small, poorly fitted or top-dose-only effect; inactive = flat fitted curve, though single readings scatter.
# Experiment: Total Fluorescence Confirmation Counterscreen for Inhibitors of the Interaction of Thyroid Hormone Receptor and Steroid Receptor Coregulator 2
# Conditions: Texas Red total fluorescence, TRbeta/SRC2 FP artifact counterscreen; series mostly up to 92.2 µM; total fluorescence change, both ways: at the top concentration
# Text: NIH Molecular Libraries Probe Production Network [MLPCN] NIH Chemical Genomics Center [NCGC] MLPCN Grant: DK058080 Assay Provider: R. Kip Guy, St. Jude Children's Research Hospital NCGC Assay Overview: Thyroid receptor (TR) regulates many homeostatic processes including basal metabolism, cardiovascular function, body weight, and lipid trafficking. TR modulators are potential therapeutics for obesity and hyperlipidemias but current thyroid analogs have undesirable side effects, particularly cardiac stimulation. To identify inhibitors that specifically prevent the interaction of TR with the steroid receptor coregulator 2 (SRC2), a fluorescence polarization assay was screened. This assay detects interaction of the ligand-binding domain of human TRbeta with a Texas Red labeled SRC2 peptide, corresponding to a 20 amino acid region of the nuclear receptor interaction domain (Arnold et al., 2006). Total fluorescence (555 nm excitation and 632 nm emission) was measured to identify potential fluorescent and light absorbing compounds. Such compounds may be artifacts that interfere with the fluorescence polarization assay. This assay is a confirmation assay for AID 1479. Arnold, L. A.; Estebanez-Perpina, E.; Togashi, M.; Shelat, A.; Ocasio, C. A.; McReynolds, A. C.; Nguyen, P.; Baxter, J. D.; Fletterick, R. J.; Webb, P.; Guy, R. K. A high-throughput screening method to identify small molecule inhibitors of thyroid hormone receptor coactivator binding. Sci STKE 2006, p 13.
# NCGC Assay Protocol Summary: For screening, 5 uL/well 0.6 uM TRbeta and 20 nM SRC2 Texas Red in protein buffer (20mM Tris hydrochloride, 100mM NaCl, 10% glycerol, 1mM EDTA, 0.01% NP-40, 1mM DTT, 1uM T3 and 5% DMSO) was dispensed into black solid 1536-well plates (Grenier) using a solenoid-based dispenser. Following transfer of 23 nL compound or DMSO vehicle by a pin tool, the plates were centrifuged 15 s at 1000 RPM and incubated 5 hr at ambient temperature. The plates were read by an Envision (Perkin Elmer) to detect fluorescence polarization of SRC2 Texas Red (555 nm excitation and 632 nm emission). Data were normalized to unbound (all components except TRbeta) and bound SRC2 Texas Red controls. Total fluorescence (TF) was calculated as follows: TF = S + 2P where S and P are fluorescence readings in the parallel and perpendicular channels, respectively. In this assay, we provide % activity data for each concentration as well as potencies for the active compounds.
Structure (SMILES),"total fluorescence change, both ways",outcome
COP(=S)(OC)Oc1ccc([N+](=O)[O-])cc1,8.92% [at 184 µM],
CN1CC[C@@]2(C)c3cc(O)ccc3N(C)C2O1 (stereo partly specified),1.51% [at 184 µM],
CCCCCn1c(N)c(C(=O)NCc2cccs2)c2nc3ccccc3nc21,6.05%,
Cc1[nH]n(-c2ccccc2)c(=O)c1C(c1ccc([N+](=O)[O-])cc1)c1c(C)[nH]n(-c2ccccc2)c1=O,-23.2%,
CCn1nc(-c2cccs2)nc2c(=O)n(C)c(=O)nc1-2,-0.774%,
O=C(O)CC1OCC=C2CN3CCC45C6=CC(=O)C(=O)C([N+](=O)[O-])=C6NC4C1C2CC35 (stereo unspecified),,inactive
